Measured values reported in PubChem BioAssay (NCI).
Compounds without any hit were thinned out: in the full panel of roughly 83,000, 20% have a hit.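 Plates (96-well) were seeded with cells, treated with compound at one concentration, and incubated for 48 hours before percent growth was determined.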 Active and inactive are the calls of the source. Rule for the calls: active = growth percent below 10; inactive = the rest.

Tests used:
Experiment in all cases: NCI-60 one-dose screen, 48 h (100 = growth as untreated, 0 = no growth, -100 = all killed)
Settings in all cases: 10 µM unless noted
SR leukemia = test system: SR leukemia
RPMI-8226 leukemia = test system: RPMI-8226 leukemia
OVCAR-8 ovarian = test system: OVCAR-8 ovarian
OVCAR-5 ovarian = test system: OVCAR-5 ovarian
OVCAR-4 ovarian = test system: OVCAR-4 ovarian
SK-OV-3 ovarian = test system: SK-OV-3 ovarian
OVCAR-3 ovarian = test system: OVCAR-3 ovarian
HS 578T breast = test system: HS 578T breast
NCI/ADR-RES ovarian = test system: NCI/ADR-RES ovarian
T-47D breast = test system: T-47D breast
BT-549 breast = test system: BT-549 breast
MDA-MB-435 melanoma = test system: MDA-MB-435 melanoma
SW-620 colon = test system: SW-620 colon
MCF7 breast = test system: MCF7 breast
HCT-116 colon = test system: HCT-116 colon
HCC-2998 colon = test system: HCC-2998 colon
KM12 colon = test system: KM12 colon
IGROV1 ovarian = test system: IGROV1 ovarian

Measured: growth

COC1=CC(c2ccc[nH]2)=N/C1=C\c1[nH]c(C)c(C(=O)CCCCC(=O)Nc2ccccc2)c1C
active: OVCAR-8 ovarian -46.4% | SW-620 colon -87.8% | MCF7 breast -85.7% | HCT-116 colon -100% | KM12 colon -3.11%
inactive: SR leukemia 44% | RPMI-8226 leukemia 126% | OVCAR-5 ovarian 64.4% | OVCAR-4 ovarian 54.4% | SK-OV-3 ovarian 77.5% | OVCAR-3 ovarian 40.6% | HS 578T breast 82.2% | NCI/ADR-RES ovarian 32.9% | T-47D breast 63.9% | BT-549 breast 13.9% | MDA-MB-435 melanoma 17% | HCC-2998 colon 55.6%

CC(=O)Nc1nc(C(=O)N2N=C(C)/C(=C/c3ccc(Cl)cc3)C2=O)cs1
inactive: SR leukemia 88.1% | RPMI-8226 leukemia 103% | OVCAR-8 ovarian 103% | OVCAR-5 ovarian 110% | OVCAR-4 ovarian 112% | SK-OV-3 ovarian 108% | IGROV1 ovarian 108% | NCI/ADR-RES ovarian 109% | T-47D breast 95.6% | BT-549 breast 97.4% | MDA-MB-435 melanoma 112% | SW-620 colon 109% | MCF7 breast 94.4% | HCT-116 colon 99.9% | HCC-2998 colon 104% | KM12 colon 101%

Nc1cccc2c1CN(C1CCC(=O)NC1=O)C2=O (stereo unspecified)
inactive: SR leukemia 71.8% | RPMI-8226 leukemia 109% | OVCAR-8 ovarian 81.1% | OVCAR-5 ovarian 95.6% | OVCAR-4 ovarian 105% | SK-OV-3 ovarian 93.1% | IGROV1 ovarian 29.8% | HS 578T breast 112% | NCI/ADR-RES ovarian 104% | T-47D breast 97.5% | BT-549 breast 105% | MDA-MB-435 melanoma 101% | SW-620 colon 95.6% | MCF7 breast 94.5% | HCT-116 colon 114% | KM12 colon 98.1%

CC(C)N(Cc1ccc(CN(C(=O)CCl)C(C)C)cc1)C(=O)CCl
inactive: OVCAR-4 ovarian 26.4% | SK-OV-3 ovarian 49.7% | HS 578T breast 59.3% | BT-549 breast 18.6% | MDA-MB-435 melanoma 27.2% | MCF7 breast 23.8% | HCC-2998 colon 93.8% | KM12 colon 41.1%
active: SR leukemia 8.59% | RPMI-8226 leukemia 1.57% | OVCAR-8 ovarian -12.9% | OVCAR-5 ovarian 4.12% | IGROV1 ovarian -49.3% | NCI/ADR-RES ovarian 4.6% | T-47D breast -14.8% | SW-620 colon 2.78% | HCT-116 colon -67.4%

O=S(=O)(NCCCNc1cc(-c2cn(-c3ccccc3)nc2-c2cccc(O)c2)ccn1)c1cccc2ccccc12
inactive: SR leukemia 13.9% | OVCAR-8 ovarian 48.4% | OVCAR-5 ovarian 59.7% | OVCAR-4 ovarian 45.2% | SK-OV-3 ovarian 58.8% | IGROV1 ovarian 51% | HS 578T breast 15.6% | NCI/ADR-RES ovarian 39.9% | T-47D breast 33.1% | BT-549 breast 37.1% | MDA-MB-435 melanoma 32.8% | SW-620 colon 22.5% | MCF7 breast 15.8% | HCT-116 colon 28.1% | KM12 colon 25.5%
active: RPMI-8226 leukemia 7.85% | HCC-2998 colon -71%

COC1=CC(c2ccc[nH]2)=N/C1=C\c1[nH]c(C)c(C(=O)CCCCC(=O)Oc2ccc3c(c2)CCC2C3CC[C@]3(C)[C@@H](O)CC[C@@H]23)c1C (stereo partly specified)
inactive: SR leukemia 23.2% | RPMI-8226 leukemia 45% | OVCAR-8 ovarian 70.8% | OVCAR-5 ovarian 65.6% | OVCAR-4 ovarian 48.6% | SK-OV-3 ovarian 90% | IGROV1 ovarian 70.7% | HS 578T breast 54.3% | NCI/ADR-RES ovarian 82.4% | BT-549 breast 50.3% | MDA-MB-435 melanoma 51.2% | SW-620 colon 37.4% | MCF7 breast 27.2% | HCT-116 colon 20.9% | HCC-2998 colon 83.1% | KM12 colon 29.4%
active: T-47D breast 5.62%

COc1ccc(/C=C/c2nc(N3CCOCC3)c3cc(F)c(F)cc3n2)cc1OC
inactive: SR leukemia 16.2% | RPMI-8226 leukemia 12.2% | OVCAR-8 ovarian 32.9% | OVCAR-5 ovarian 76% | OVCAR-4 ovarian 30.6% | SK-OV-3 ovarian 71.8% | IGROV1 ovarian 53.4% | HS 578T breast 70.1% | NCI/ADR-RES ovarian 22.8% | BT-549 breast 33.4% | MDA-MB-435 melanoma 15.8% | MCF7 breast 15.9% | HCT-116 colon 38.7% | KM12 colon 28.1%
active: T-47D breast 6.31%

Nc1c(C(=O)Nc2ccccc2)sc2nc3c(cc12)CCCCC3
active: RPMI-8226 leukemia -29.6% | NCI/ADR-RES ovarian 2.18% | MDA-MB-435 melanoma -50.7%
inactive: SR leukemia 17% | OVCAR-8 ovarian 17.9% | OVCAR-5 ovarian 43.8% | OVCAR-4 ovarian 15.3% | SK-OV-3 ovarian 17.1% | IGROV1 ovarian 36.2% | HS 578T breast 14.5% | T-47D breast 42.2% | BT-549 breast 48.8% | SW-620 colon 24.2% | MCF7 breast 12.1% | HCT-116 colon 11.2% | HCC-2998 colon 43.5% | KM12 colon 12.2%

COc1cc(C2C=C(C)N=C3SC=C(C)N32)cc(OC)c1OC (stereo unspecified)
active: SR leukemia -6.27% | RPMI-8226 leukemia -26.3% | OVCAR-8 ovarian 9.1% | OVCAR-5 ovarian -45.8% | SK-OV-3 ovarian -5.5% | IGROV1 ovarian -49.8% | T-47D breast 7.98% | BT-549 breast -49.9% | MDA-MB-435 melanoma -33.3% | SW-620 colon -44.5% | MCF7 breast -14.8% | HCT-116 colon -67.5% | HCC-2998 colon -90.5% | KM12 colon -77%
inactive: OVCAR-4 ovarian 12.6% | NCI/ADR-RES ovarian 19.5%

COc1ccc(C2CC(c3cccs3)=NN2c2ccc(S(=O)(=O)NC(=O)NCc3cccc(OC)c3)cc2)cc1 (stereo unspecified)
inactive: SR leukemia 75.8% | RPMI-8226 leukemia 95.3% | OVCAR-8 ovarian 107% | OVCAR-5 ovarian 113% | OVCAR-4 ovarian 103% | SK-OV-3 ovarian 82.6% | IGROV1 ovarian 108% | HS 578T breast 97.5% | NCI/ADR-RES ovarian 103% | T-47D breast 85.7% | BT-549 breast 116% | MDA-MB-435 melanoma 52.3% | SW-620 colon 107% | MCF7 breast 99% | HCT-116 colon 98.8% | HCC-2998 colon 111% | KM12 colon 98.5%

COc1ccc(/C=C2\C(=O)N(C(=O)c3csc(NC(C)=O)n3)N=C2C)cc1
inactive: SR leukemia 82.2% | RPMI-8226 leukemia 98.4% | OVCAR-8 ovarian 96% | OVCAR-5 ovarian 110% | OVCAR-4 ovarian 109% | SK-OV-3 ovarian 100% | IGROV1 ovarian 95.9% | HS 578T breast 111% | NCI/ADR-RES ovarian 105% | T-47D breast 99.2% | BT-549 breast 95.9% | MDA-MB-435 melanoma 106% | MCF7 breast 88.4% | HCT-116 colon 98.2% | HCC-2998 colon 103% | KM12 colon 102%

COc1ccc(C2NC3=C(CCCC3)C(C#N)(C#N)C2(C#N)C#N)cc1 (stereo unspecified)
inactive: RPMI-8226 leukemia 79.9% | OVCAR-8 ovarian 104% | OVCAR-5 ovarian 97.1% | OVCAR-4 ovarian 98.1% | SK-OV-3 ovarian 99.5% | OVCAR-3 ovarian 43% | HS 578T breast 98% | NCI/ADR-RES ovarian 101% | T-47D breast 49.2% | BT-549 breast 92.9% | MDA-MB-435 melanoma 103% | SW-620 colon 48.2% | MCF7 breast 49.9% | HCT-116 colon 78.7% | HCC-2998 colon 102% | KM12 colon 103%
active: SR leukemia 1.12%

CC(=O)Nc1nc(C(=O)N2N=C(C)/C(=C/c3cccs3)C2=O)cs1
inactive: SR leukemia 91.9% | RPMI-8226 leukemia 97.4% | OVCAR-8 ovarian 103% | OVCAR-5 ovarian 115% | OVCAR-4 ovarian 106% | SK-OV-3 ovarian 99.4% | IGROV1 ovarian 97.1% | HS 578T breast 114% | NCI/ADR-RES ovarian 112% | T-47D breast 100% | BT-549 breast 97% | MDA-MB-435 melanoma 103% | SW-620 colon 110% | MCF7 breast 90.8% | HCT-116 colon 100% | HCC-2998 colon 108% | KM12 colon 110%

COc1cc(Cn2c(SCC(=O)Nc3cc(OC)c(OC)c(OC)c3)nc3ccccc3c2=O)cc(OC)c1OC
inactive: SR leukemia 66.6% | RPMI-8226 leukemia 96% | OVCAR-8 ovarian 81% | OVCAR-5 ovarian 88.8% | OVCAR-4 ovarian 89.8% | SK-OV-3 ovarian 51.2% | IGROV1 ovarian 72.6% | HS 578T breast 48.4% | BT-549 breast 65.2% | MDA-MB-435 melanoma 102% | MCF7 breast 95.3% | HCT-116 colon 58.3% | HCC-2998 colon 124% | KM12 colon 99.1%

NC(=O)c1c(NC(=O)c2ccc3c(c2)OCO3)sc2c1CCC(=O)C2
inactive: HS 578T breast 16.7% | HCC-2998 colon 12.5%
active: SR leukemia -19.6% | RPMI-8226 leukemia -34.9% | OVCAR-8 ovarian -15.9% | OVCAR-5 ovarian -49.8% | OVCAR-4 ovarian -70.8% | SK-OV-3 ovarian -11.7% | IGROV1 ovarian -17.1% | NCI/ADR-RES ovarian -6.35% | T-47D breast -39.7% | BT-549 breast -6.08% | MDA-MB-435 melanoma 2.97% | SW-620 colon -10.8% | MCF7 breast -7.93% | HCT-116 colon -56.3% | KM12 colon -20.6%

O=C1c2ccccc2C(=O)c2c(N=Nc3sc(=O)[nH]c3S)cccc21
inactive: SR leukemia 85% | RPMI-8226 leukemia 90.2% | OVCAR-8 ovarian 94.9% | OVCAR-5 ovarian 129% | OVCAR-4 ovarian 95.3% | SK-OV-3 ovarian 117% | IGROV1 ovarian 94.1% | HS 578T breast 90.3% | NCI/ADR-RES ovarian 98.8% | T-47D breast 82.4% | BT-549 breast 109% | MDA-MB-435 melanoma 100% | SW-620 colon 90% | MCF7 breast 72% | HCT-116 colon 95.7% | HCC-2998 colon 102% | KM12 colon 90.3%

Clc1ccc(/C=C/c2nc(N3CCOCC3)c3nc(Cl)c(Cl)cc3n2)cc1
inactive: SR leukemia 98% | RPMI-8226 leukemia 102% | OVCAR-8 ovarian 108% | OVCAR-5 ovarian 110% | OVCAR-4 ovarian 128% | SK-OV-3 ovarian 105% | IGROV1 ovarian 117% | HS 578T breast 104% | NCI/ADR-RES ovarian 98.5% | T-47D breast 73% | BT-549 breast 93.6% | MDA-MB-435 melanoma 98.1% | SW-620 colon 114% | MCF7 breast 56.8% | HCT-116 colon 83.7% | HCC-2998 colon 94.4% | KM12 colon 114%

Oc1ccc(Cl)cc1-c1cc(-c2ccc(Cl)cc2)n[nH]1
active: MCF7 breast 3.03%
inactive: SR leukemia 41.6% | RPMI-8226 leukemia 40.4% | OVCAR-8 ovarian 72.5% | OVCAR-5 ovarian 73.3% | OVCAR-4 ovarian 35% | SK-OV-3 ovarian 79% | IGROV1 ovarian 34.5% | HS 578T breast 81.5% | T-47D breast 30.9% | BT-549 breast 84% | MDA-MB-435 melanoma 84.9% | SW-620 colon 81% | HCT-116 colon 43.8% | HCC-2998 colon 22% | KM12 colon 29.6%
